Mdm2 MdmX PPI = disrupts the human Mdm2-MdmX interaction. O15151+Q00987. SaOS-2 split-luciferase Mdm2/MdmX complementation, luminescence. inhibition, % at 8 µM. 330,000 tested, 3% active. AID 485346;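 active = inhibition of at least 50% at 8 µM in the primary screen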
Calb FLC = affects C. albicans growth with fluconazole; C. albicans CaCi-2 (fluconazole-resistant clinical isolate) + fluconazole, Alamar Blue growth, 48 h; growth inhibition, % (no concentration beside the values); 300,000 tested, 0.57% active; AID 1979;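 active = growth inhibition above about 58% in most replicates, limit read from the data, passing the limit was not always enough; inconclusive = exactly half the replicates above a set limit; inactive = most replicates below a set limit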;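 note: all wells also contain fluconazole at 8 µg/ml as a sub-toxic cotreatment; 0% = median of DMSO wells and 100% = median of geldanamycin control wells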
CSC inhib = blocks cancer stem cells. inhibition, % at 7.5 µM. 300,000 tested, 1.1% active. cancer stem cell-like cells viability, luminescence; in the data active = inhibition above about 75%; inconclusive = no clear call, values can overlap the other calls; tested in HMLE shEcad cells
PP1 inh = counter-screen for PP5 inhibitors: inhibitors of human PP1-alpha; purified PP1alpha, OMFP fluorescence; inhibition, % at 6.7 µM; 320,000 tested, 0.9% active; AID 2235;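 active = inhibition above the mean inhibition of all tested compounds plus 3 SD, computed separately for each screening campaign, cut at about 15% in these data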
Beta cell apopt = beta cell apoptosis inhibition; INS-1E cytokine-induced death, ATP luminescence, 48 h; percent of positive-control rescue, neutral wells zero; protection from apoptosis, % (no concentration beside the values); 300,000 tested, 0.8% active;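 active = Every replicate reaches about 75%, or at least half do and their mean reaches it too, limit read from the data; inconclusive = At least half of replicates reach the limit but their mean does not; inactive = Under half of replicates reach the limit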;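 note: 0% = cytokine-treated negative control wells and 100% = positive control rescue; higher means more ATP so stronger rescue from cytokine killing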
PP5 inh = PP5 (human) phosphatase inhibition. purified PP5c, OMFP substrate fluorescence. inhibition, % at 6.7 µM. 320,000 tested, 0.18% active;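 active = inhibition above the campaign's mean inhibition across all tested compounds plus 3 SD, cut at about 9.5% in these data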;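 note: 0% = DMSO only and 100% = 100 µM cantharidin control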
Target sequence (P53041 whole entry, looked up): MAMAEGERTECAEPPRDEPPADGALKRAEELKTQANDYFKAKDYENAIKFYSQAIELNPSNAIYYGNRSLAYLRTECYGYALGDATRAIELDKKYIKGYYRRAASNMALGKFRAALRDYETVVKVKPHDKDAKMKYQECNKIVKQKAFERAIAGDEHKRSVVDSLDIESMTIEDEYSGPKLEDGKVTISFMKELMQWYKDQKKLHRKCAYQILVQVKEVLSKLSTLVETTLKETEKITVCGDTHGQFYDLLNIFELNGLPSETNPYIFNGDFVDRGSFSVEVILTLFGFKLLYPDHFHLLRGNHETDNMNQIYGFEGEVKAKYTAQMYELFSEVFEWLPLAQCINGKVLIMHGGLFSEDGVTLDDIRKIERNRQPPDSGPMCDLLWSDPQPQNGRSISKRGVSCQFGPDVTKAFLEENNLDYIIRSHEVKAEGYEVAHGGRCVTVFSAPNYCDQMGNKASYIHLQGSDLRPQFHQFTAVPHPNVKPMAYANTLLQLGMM
Mdm2 MdmX conf = human Mdm2/MdmX binding inhibition, confirmed; 10,000 tested, 55% active; luminescent assay; AID 489028; shares compounds with Mdm2 MdmX PPI; inhibition, % at 8 µM; in the data active = inhibition above about 40%
Full FLuc ctr = full-length luciferase inhibition in Mdm2/MdmX counter-screen | SaOS-2 full-length luciferase counterscreen, luminescence | 6,200 tested, 77% active | inhibition, % at 8 µM | shares compounds with Mdm2 MdmX PPI;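 active = mean inhibition at 8 µM reaching about 37%, which flags the compound as non-specific, limit read from the data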;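 note: p53-null SaOS-2 cells with luciferase driven by a doxycycline-inducible promoter; compound on cells about two nights before reading with doxycycline added after day one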
* hit, by the source's call; ? = inconclusive; · = no result given. This is a sample that favours compounds with a hit; in the whole collection about 4.9% have one here.

SMILES | Mdm2 MdmX PPI | Calb FLC | CSC inhib | PP1 inh | Beta cell apopt | PP5 inh | Mdm2 MdmX conf | Full FLuc ctr
COc1ccc(-c2oc(=O)c3cc(OC)c(OC)cc3c2C#CCCO)cc1 | 36.6 | · | · | · | 17.2 | · | · | ·
CN1C(=O)/C(=C\c2cc(N=Nc3ccccc3)ccc2O)SC1=S | 90.7* | -12.1 | -0.4 | -2.1 | 13.3 | 3.6 | 54.1* | 34.4
O=C(NN=Cc1c(F)c(F)c(F)c(F)c1F)c1ccc(NS(=O)(=O)c2cccs2)cc1 | 53.0* | · | 14.8 | · | -6.5 | · | -16.4 | ·
CN1CC(C(=O)Nc2ccc(F)c(Cl)c2)CC1=O (stereo not drawn) | -5.1 | 1.8 | -7.7 | -1.6 | -3.4 | 2.4 | · | ·
Cc1nc(SCc2nc3c([N+](=O)[O-])cccc3[nH]2)c2oc3ccccc3c2n1 | 58.4* | · | · | · | -7.4 | · | 14.5 | ·
CCN(CC(=O)Nc1c(F)cccc1F)C(=O)c1cc(-c2cccs2)nn1-c1ccccc1 | 59.6* | -1.9 | · | 1.1 | -2.0 | 1.0 | 39.8 | 85.6*
O=S(=O)(NCCCSc1ccccc1)c1ccccc1F | -11.3 | 14.9 | 8.4 | -1.3 | -4.7 | 1.1 | · | ·
Cc1ccc(CSC(Nc2ccc(F)cc2)=C(C#N)C#N)cc1 | 91.2* | 1.1 | 7.3 | 8.8 | 116.9* | 2.5 | 92.3* | 24.3
CC(C)C[C@H](NC(=O)c1nc[nH]c1C(=O)N[C@@H](CC(C)C)C(=O)OC(C)(C)C)C(=O)OCc1ccccc1 | 63.8* | 14.0 | 46.1 | 6.3 | ? | 5.5 | -10.6 | ·
CC(=O)n1cc([C@@H]2C=C(C(=O)NCc3ccccc3)O[C@H](OCc3ccc(CO)cc3)C2)c2ccccc21 | 9.3 | -3.8 | 16.0 | -0.7 | 5.8 | -0.5 | · | ·
O=C(Nc1ccncc1)C1COc2ccccc2O1 (stereo not drawn) | 16.6 | -3.0 | 3.3 | -5.9 | -2.4 | 1.6 | · | ·
COCCn1c(SCC(=O)Nc2ccc(NC(C)=O)cc2)nc2c([nH]c3ccccc32)c1=O | 8.8 | · | -0.2 | 7.9 | 2.0 | 2.9 | · | ·
COc1ccc(C(=O)CC(=O)c2ccccc2)cc1 | 7.7 | 1.6 | 7.0 | -0.8 | 2.6 | -2.8 | · | ·
CCc1cc(C(=O)N/N=C/c2ccc(O)cc2O)c2ccccc2n1 | 63.5* | 6.9 | 94.1* | -2.0 | 92.5* | 1.4 | 63.7* | 36.1*
CN(C)S(=O)(=O)c1ccc(NC(=O)/C=C/c2ccccc2Cl)cc1 | -3.0 | 7.7 | -1.5 | 2.8 | 0.3 | 2.4 | · | ·
S=C(Nc1ccc(Cc2ccncc2)cc1)Nc1cccc(Cl)c1 | 4.9 | 1.6 | 55.7 | -3.0 | -5.5 | 1.2 | · | ·
O=C(Nc1ccccc1)NN(C(=O)CCl)c1ccccc1 | 99.6* | -0.8 | ? | 3.5 | -41.2 | 1.5 | 75.7* | 58.4*
CCOC(=O)N1CCN(c2ccc(N3C(=O)CCCC3=O)cc2[N+](=O)[O-])CC1 | 15.3 | -8.9 | -5.7 | 0.0 | -5.6 | -0.1 | · | ·
COc1ccc(COc2cc(-c3cccc(OC)c3)nc3ccc(N)cc23)cc1 | 59.5* | -1.9 | 46.2 | 3.1 | 36.0 | 3.0 | 51.4* | 119.9*
CCCCN1CN=C(Nc2nc3ccccc3o2)NC1 | -45.7 | -7.8 | · | -4.5 | -7.9 | 3.2 | · | ·
Cc1ccc(OCC(=O)NNC(=O)C2CSC3(C)CCC(=O)N23)cc1C (stereo not drawn) | 24.7 | · | · | · | · | · | · | ·
C#CCN(C(=O)CC1C(=O)NCCN1C/C=C/c1ccccc1)C1CCCCC1 (stereo not drawn) | 4.5 | -0.5 | -13.7 | -0.9 | · | 1.6 | · | ·
NNC(=O)c1cc2c(s1)-c1cc(Cl)ccc1SC2 | 32.3 | 16.2 | 24.1 | -0.8 | 3.4 | -0.1 | · | ·
C=CCNC(=O)c1ccc(-c2nc(-c3ccc(Cl)c(Cl)c3)cs2)cc1 | 52.4* | -2.4 | -8.7 | -4.5 | -14.5 | -1.1 | 24.6 | ·
CN1CCN(c2cc(-c3cc(O)c4ncccc4c3)ccn2)CC1 | 60.1* | · | 21.7 | 4.2 | 2.8 | -0.1 | 45.5* | 19.6
SMILES | Mdm2 MdmX PPI | Calb FLC | CSC inhib | PP1 inh | Beta cell apopt | PP5 inh | Mdm2 MdmX conf | Full FLuc ctr
CCCOc1ccc(N2C(=O)CC(SC(=N)N3N=C(c4ccccc4)CC3c3ccccc3)C2=O)cc1 (stereo not drawn) | 60.3* | -0.5 | -9.3 | -3.5 | 28.9 | -0.7 | 39.6 | 76.7*
CCn1c(O)c(/C=C2\C=NN=C2c2ccc(C)cc2)sc1=S | 81.6* | 7.1 | -7.7 | 1.6 | 10.5 | 0.8 | 63.3* | 97.4*
CCC[C@@H](CN[C@@H](CNC)[C@H](C)CC)NCC1CCC(C(C)(C)C)CC1 (stereo partly drawn) | 99.3* | -30.6 | 43.8 | 3.3 | 62.4 | 1.2 | 99.8* | 2.5
Cc1[nH]nc(SCC(=O)Nc2ccc(C#N)cc2)c1[N+](=O)[O-] | 21.1 | -0.1 | 17.0 | -3.7 | -10.9 | 4.9 | · | ·
Fc1ccc2[nH]c3c(N4CCc5ccccc5C4)ncnc3c2c1 | 56.9* | -18.1 | ? | 0.5 | 127.3* | 2.9 | 34.5 | ·
CC(C)CC(=O)C1=C(O)C(=O)N(Cc2ccccc2)C1c1ccccc1 (stereo not drawn) | 28.5 | 0.7 | -8.0 | 0.1 | -1.3 | -3.0 | · | ·
CCOC(=O)c1ccc(NC(=O)c2nc[nH]c2C(=O)N[C@H](C)c2ccccc2)cc1 | 60.1* | -10.2 | 46.3 | 0.5 | 7.7 | 6.0 | 17.6 | ·
COc1ccc(Cn2nnnc2C(CC(C)C)N2CCN(c3ccccc3)CC2)cc1 (stereo not drawn) | 23.8 | -26.8 | 9.1 | -0.5 | 2.2 | 2.2 | · | ·
O=C(c1ccc(S(=O)(=O)c2ccccc2Cl)c([N+](=O)[O-])c1)N1CCN(Cc2ccccc2)CC1 | 83.9* | -3.3 | 12.5 | 2.6 | 0.3 | -0.8 | 75.0* | 29.6
COc1ccccc1N=C(C)C1=C(O)CC(c2ccccc2)CC1=O (stereo not drawn) | 61.1* | 4.0 | 41.3 | -4.2 | 28.4 | -2.0 | 54.5* | 79.2*
CSc1cccc(NS(=O)(=O)c2cc(Br)cnc2N)c1 | 18.7 | 0.8 | -3.1 | -4.4 | 0.9 | 1.4 | · | ·
C[C@@H]1[C@@H](Sc2ccccc2)CC(=O)O[C@@H]1c1ccc(-c2ccccc2)cc1 | 97.4* | 11.2 | 19.8 | 5.3 | · | -2.9 | 62.8* | 51.2*
COc1ccc(C(=O)Cn2nc(CNc3ccc(Br)cc3)[n+]3c2CCCCC3)cc1 | 26.0 | 0.5 | 12.7 | 10.9 | 10.7 | 1.6 | · | ·
Cc1ccc(N2C(=O)CCC2=O)c(C)c1 | 8.4 | -2.0 | 1.1 | -2.7 | -8.6 | 0.3 | · | ·
COc1ccc(/C=C/C(=O)Nc2ccccc2C(=O)O)cc1 | -68.8 | -2.8 | 7.5 | -3.4 | 10.2 | -1.0 | · | ·
Cc1cc(C)c(C(=O)/C=C/C=C/c2ccccc2)c(=O)[nH]1 | 27.5 | 6.4 | 1.2 | -3.2 | -0.8 | -1.8 | · | ·
Cc1ccc2[nH]c(=O)c3cc(C(=O)N(C)Cc4ccco4)sc3c2c1 | 19.0 | -2.5 | 1.0 | 2.6 | -5.6 | -0.9 | · | ·
CCN(CC)c1ccc(C2Nc3cccc4cccc(c34)N2)cc1 | -30.4 | -11.3 | -6.2 | 4.9 | 1.1 | 3.2 | · | ·
O=C(CSc1n[nH]c(-c2ccccn2)n1)Nc1cccc(Cl)c1 | 59.8* | -5.7 | 0.8 | 7.8 | 0.2 | -1.0 | 53.2* | 39.8*

Screening data: PubChem BioAssay, several laboratories
